Measured values as given in PubChem BioAssay (NCI).
The panel holds about 83,000 compounds, 20% with a hit somewhere; the sample as a whole holds those more often.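 48-hour exposure, single concentration, 96-well plates; percent growth endpoint where 0 means no net growth. Active: below 10.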 Active and inactive are the calls of the source.

Each molecule was assayed on TK-10 renal (assay: NCI-60 one-dose screen, 48 h (100 = growth as untreated, 0 = no growth, -100 = all killed)). Conditions: 10 µM unless noted.

Structure (SMILES)	growth
O=C(O)c1cn(C2CC2)c2cc(N3CCN(Cc4cc(Cl)ccc4O)CC3)c(F)cc2c1=O	81% (inactive)
Cc1ccc(C2=C/C(=C/c3ccc(Br)cc3)C(=O)N2CCc2ccc(S(N)(=O)=O)cc2)cc1	110% (inactive)
COc1ccc(C(=O)/C=C/c2ccccn2)c(O)c1	92.4% (inactive)
Cc1cc(C)c(S(=O)(=O)/N=c2/n(-c3ccccc3)nc3n2CCN3C2=NCCN2)c(C)c1	92.5% (inactive)
Cc1ccc(S(=O)(=O)n2cc(C(=O)C(=O)N3CCCCC3)c3ccccc32)cc1	103% (inactive)
COc1cc(C)cc2oc3oc(=N)c(C(=O)c4ccccc4)cc3c(=O)c12	105% (inactive)
COc1ccc(OC)c([N+](=O)[O-])c1C(=O)CNC(C)=O	105% (inactive)
Cc1ccc(S(=O)(=O)N/N=C2\CC3CCC2(C)C3(C)C)cc1 (stereo not given)	137% (inactive)
O=C(N=c1n(-c2ccccc2)nc2n1CCN2C1=NCCN1C(=O)c1ccc(Cl)cc1)c1ccc(Cl)cc1	74.6% (inactive)
O=C(NCc1ccc(Cn2c(=O)sn(-c3ccccc3)c2=O)cc1)OCc1ccc2c(Br)cc(Br)c(O)c2n1	-90.5% (active)
Cc1nc(Cl)c2c(n1)N(C)c1ccc(Cl)cc1C(C)C2 (stereo not given)	92.9% (inactive)
C=C(C)[C@@H]1CC[C@]2(COCCC#N)CC[C@]3(C)[C@H](CC[C@@H]4[C@@](C)(CCCNCCC#N)[C@H](C(=C)C)CC[C@]43C)[C@@H]12	49.7% [100 µM] (inactive)
O=C(Nc1cccc(F)c1)c1cc(=O)[nH]c2cc(Br)ccc12	69.8% (inactive)
O=C(NCCCNC(=O)OCc1ccc2c(Br)cc(Br)c(O)c2n1)OCc1ccc2c(Br)cc(Br)c(O)c2n1	-89% (active)
COc1ccc(OC)c(NC=O)c1	102% (inactive)
CCN(CCNc1ccc(C)c2sc3cc(Cl)ccc3c(=O)c12)CC(C)O (stereo not given)	76.7% (inactive)
CN(C)c1ccc(-c2ccc(-c3ccc(C(=N)N)cc3)s2)cc1	-87.9% (active)
CC(=O)OC[C@]12CC[C@@H]([C@@H](C)C(N)=O)[C@@H]1[C@H]1CC[C@@H]3[C@@]4(C)CC[C@H](OC(C)=O)C(C)(C)[C@@H]4CC[C@@]3(C)[C@]1(C)CC2	-35.4% [100 µM] (active)
O=C(Nc1ccccc1)Nc1ccc(C(=O)/C=C/c2ccc(N3CCCC3)cc2)cc1	102% (inactive)
C#C[C@]1(O)CC[C@H]2[C@@H]3CC=C4c5nc(Nc6ccccn6)sc5CC[C@]4(C)[C@H]3CC[C@@]21C	12.3% (inactive)
Cn1cc(-c2nnc(-c3cn(C)c4ncccc34)o2)c2ccccc21	69.9% (inactive)
O=C1C(Cl)=C(Nc2ccc3cn[nH]c3c2)C(=O)c2ccccc21	19.8% (inactive)
COc1cc(/C=C/C(=O)/C=C/c2ccc(-n3ccnc3C)cc2)ccc1O	88% (inactive)
Nc1cc(Cl)cc2cccnc12	109% (inactive)
CN(C)CCOc1ccc(/C(=C(/CCCl)c2ccccc2)c2ccccc2)cc1	49.8% (inactive)
Nc1cc(N)c(N=Nc2ccc(S(=O)(=O)O)cc2)cc1N=Nc1ccc(-c2ccc(N=Nc3ccc(O)c(C(=O)O)c3)cc2)cc1	142% (inactive)
Cn1cc(-c2noc(-c3cn(C)c4ncc(F)cc34)n2)c2ccccc21	38.9% (inactive)
Nc1ccc(NC(=O)c2ccccc2)c2c1C(=O)c1ccccc1C2=O	96.1% (inactive)

Each molecule was assayed on ACHN renal in the same assay as above. Conditions: 10 µM unless noted.

Structure (SMILES)	growth
COc1ccc2c(c1)c(-c1noc(-c3cn(C)c4ncc(F)cc34)n1)cn2C	84.4% (inactive)
O=C(N/N=C\c1cc(Cl)ccc1O)N/N=C/c1cc(Cl)ccc1O	27.5% (inactive)
O=C(O)c1ccccc1C(F)(F)F	92.6% (inactive)
CS(=O)(=O)c1cccnn1	97.7% (inactive)
O=C(Nc1ccc(Oc2ccc(F)cc2)c(Cl)c1)c1cccnn1	73.7% (inactive)
CCC(Br)(CC)C(=O)c1ccc(OCC(=O)O)c(Cl)c1Cl	108% (inactive)
NC(=O)c1cccc(-c2ccc(S(=O)(=O)Nc3ccc4c(c3)N(C(=O)C3CC3)CCC4)cc2)c1	79.2% (inactive)
C#CCC(C(=O)OCC)C(=O)OCC	102% (inactive)
O=[N+]([O-])c1cc(CCl)ccc1OCCBr	107% (inactive)
O=C(O)c1cn(C2CC2)c2cc(N3CCN(Cc4cc(Cl)ccc4O)CC3)c(F)cc2c1=O	44.3% (inactive)
Cc1ccc(C2=C/C(=C/c3ccc(Br)cc3)C(=O)N2CCc2ccc(S(N)(=O)=O)cc2)cc1	97.7% (inactive)
COc1ccc(C(=O)/C=C/c2ccccn2)c(O)c1	45% (inactive)
Cc1cc(C)c(S(=O)(=O)/N=c2/n(-c3ccccc3)nc3n2CCN3C2=NCCN2)c(C)c1	90% (inactive)
Cc1ccc(S(=O)(=O)n2cc(C(=O)C(=O)N3CCCCC3)c3ccccc32)cc1	65.6% (inactive)
COc1cc(C)cc2oc3oc(=N)c(C(=O)c4ccccc4)cc3c(=O)c12	95.5% (inactive)
COc1ccc(OC)c([N+](=O)[O-])c1C(=O)CNC(C)=O	100% (inactive)
Cc1ccc(S(=O)(=O)N/N=C2\CC3CCC2(C)C3(C)C)cc1 (stereo not given)	102% (inactive)
O=C(N=c1n(-c2ccccc2)nc2n1CCN2C1=NCCN1C(=O)c1ccc(Cl)cc1)c1ccc(Cl)cc1	59.1% (inactive)
O=C(NCc1ccc(Cn2c(=O)sn(-c3ccccc3)c2=O)cc1)OCc1ccc2c(Br)cc(Br)c(O)c2n1	-100% (active)

Structure (SMILES)	growth
Cc1nc(Cl)c2c(n1)N(C)c1ccc(Cl)cc1C(C)C2 (stereo not given)	91.7% (inactive)
C=C(C)[C@@H]1CC[C@]2(COCCC#N)CC[C@]3(C)[C@H](CC[C@@H]4[C@@](C)(CCCNCCC#N)[C@H](C(=C)C)CC[C@]43C)[C@@H]12	11.4% [100 µM] (inactive)
O=C(Nc1cccc(F)c1)c1cc(=O)[nH]c2cc(Br)ccc12	57% (inactive)
O=C(NCCCNC(=O)OCc1ccc2c(Br)cc(Br)c(O)c2n1)OCc1ccc2c(Br)cc(Br)c(O)c2n1	-100% (active)
COc1ccc(OC)c(NC=O)c1	106% (inactive)
CCN(CCNc1ccc(C)c2sc3cc(Cl)ccc3c(=O)c12)CC(C)O (stereo not given)	44.7% (inactive)
CN(C)c1ccc(-c2ccc(-c3ccc(C(=N)N)cc3)s2)cc1	-38.8% (active)
CC(=O)OC[C@]12CC[C@@H]([C@@H](C)C(N)=O)[C@@H]1[C@H]1CC[C@@H]3[C@@]4(C)CC[C@H](OC(C)=O)C(C)(C)[C@@H]4CC[C@@]3(C)[C@]1(C)CC2	-75.7% [100 µM] (active)
O=C(Nc1ccccc1)Nc1ccc(C(=O)/C=C/c2ccc(N3CCCC3)cc2)cc1	83.6% (inactive)
C#C[C@]1(O)CC[C@H]2[C@@H]3CC=C4c5nc(Nc6ccccn6)sc5CC[C@]4(C)[C@H]3CC[C@@]21C	21.6% (inactive)
Cn1cc(-c2nnc(-c3cn(C)c4ncccc34)o2)c2ccccc21	36% (inactive)
O=C1C(Cl)=C(Nc2ccc3cn[nH]c3c2)C(=O)c2ccccc21	41.1% (inactive)
COc1cc(/C=C/C(=O)/C=C/c2ccc(-n3ccnc3C)cc2)ccc1O	58.8% (inactive)
Nc1cc(Cl)cc2cccnc12	102% (inactive)
CN(C)CCOc1ccc(/C(=C(/CCCl)c2ccccc2)c2ccccc2)cc1	30.1% (inactive)
Nc1cc(N)c(N=Nc2ccc(S(=O)(=O)O)cc2)cc1N=Nc1ccc(-c2ccc(N=Nc3ccc(O)c(C(=O)O)c3)cc2)cc1	99.8% (inactive)
Cn1cc(-c2noc(-c3cn(C)c4ncc(F)cc34)n2)c2ccccc21	66.3% (inactive)
Nc1ccc(NC(=O)c2ccccc2)c2c1C(=O)c1ccccc1C2=O	92.6% (inactive)
